# Values joined by “and” are separate entries in the source; they are usually repeats but may differ in a detail not shown here. Equal values may be shown once. Inconclusive results are not listed. Entries that show only a call come without a potency. Where a structure was tested more than once in an assay, its records may differ in their call. Active and inactive are the calls of the source. Unless noted, the call rests on the fitted dose curve; in most records, active means well fitted curve in the direction sought with a large enough effect in the repeat runs; inconclusive means weak or mixed curves; inactive means no such curve, though single readings can be large; an effect the other way counts as inactive or inconclusive.
# Key:
# [1] = molecular target: Acetylcholinesterase (Homo sapiens) (UniProt P22303); assay: Acetylcholinesterase (AChE) small molecule antagonists: enzyme-based qHTS assay (AID 1347397; calls by dose curve; further: nearly all actives have a fitted effect of over 55% in size); conditions: Potency: AChE enzyme activity inhibition
# Acetylcholinesterase (Homo sapiens), sequence (P22303 whole entry, looked up): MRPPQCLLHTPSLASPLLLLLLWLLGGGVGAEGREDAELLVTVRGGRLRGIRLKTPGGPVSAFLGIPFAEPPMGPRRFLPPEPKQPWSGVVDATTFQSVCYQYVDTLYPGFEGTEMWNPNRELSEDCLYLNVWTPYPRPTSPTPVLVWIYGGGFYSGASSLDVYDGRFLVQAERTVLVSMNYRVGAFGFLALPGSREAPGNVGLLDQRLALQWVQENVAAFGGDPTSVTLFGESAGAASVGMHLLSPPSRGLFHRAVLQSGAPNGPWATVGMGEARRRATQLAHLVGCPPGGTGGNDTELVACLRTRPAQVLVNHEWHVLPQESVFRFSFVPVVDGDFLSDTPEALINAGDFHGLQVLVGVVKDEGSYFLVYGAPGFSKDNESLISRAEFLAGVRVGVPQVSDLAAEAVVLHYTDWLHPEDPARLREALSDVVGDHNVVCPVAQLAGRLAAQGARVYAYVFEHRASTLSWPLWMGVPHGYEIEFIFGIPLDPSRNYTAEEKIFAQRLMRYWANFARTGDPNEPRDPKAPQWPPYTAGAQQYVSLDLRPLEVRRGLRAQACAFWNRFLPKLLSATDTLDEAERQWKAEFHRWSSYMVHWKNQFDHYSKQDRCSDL
# How it was run: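 In this quantitative HTS, compounds from the Tox21 10K collection were preincubated 30 min at ambient temperature with recombinant human AChE dispensed at 50 mU/mL. Hydrolysis of acetylthiocholine was then followed for 10 min by DTNB colour development.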
# [2] = molecular target: Acetylcholinesterase (Homo sapiens) (UniProt P22303); assay: Acetylcholinesterase (AChE) small molecule antagonists: fluorescence cell-based qHTS assay (AID 1347398; calls by dose curve; further: nearly all actives have a fitted effect of over 50% in size; further: potency means the concentration at half of the fitted maximal effect); conditions: Potency: AChE activity
# How it was run: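 Cells (SH-SY5Y) attached overnight, were dosed with compound or DMSO vehicle for 30 min at 37 C, and then incubated 40 min at room temperature with acetylthiocholine and Thiolite Green; green fluorescence indexed AChE activity.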
# [3] = molecular target: Cytochrome P450 2D6 (Homo sapiens) (UniProt P10635); assay: Cytochrome P450 Family 2 Subfamily D Member 6 (CYP2D6) small molecule antagonists: luciferase reporter qHTS assay (AID 1671196); further: nearly all actives have a fitted effect of over 50% in size; further: potency means the concentration at half of the fitted maximal effect
# Cytochrome P450 2D6 (Homo sapiens), sequence (P10635 whole entry, looked up): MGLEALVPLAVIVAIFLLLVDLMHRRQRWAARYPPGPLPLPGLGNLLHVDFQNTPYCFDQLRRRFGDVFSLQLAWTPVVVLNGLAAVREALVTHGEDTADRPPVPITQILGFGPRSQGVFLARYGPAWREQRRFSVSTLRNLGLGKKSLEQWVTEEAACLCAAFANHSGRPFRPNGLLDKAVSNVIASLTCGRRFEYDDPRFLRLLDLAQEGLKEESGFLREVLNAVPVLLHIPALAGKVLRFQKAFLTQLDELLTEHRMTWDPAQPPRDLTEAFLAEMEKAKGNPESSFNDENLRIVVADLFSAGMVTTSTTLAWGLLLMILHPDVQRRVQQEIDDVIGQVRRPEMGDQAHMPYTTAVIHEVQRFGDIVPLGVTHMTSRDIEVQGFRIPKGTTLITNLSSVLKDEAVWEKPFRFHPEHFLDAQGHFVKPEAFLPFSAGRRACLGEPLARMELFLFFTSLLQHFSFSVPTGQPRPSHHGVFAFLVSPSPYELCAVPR
# How it was run: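 Test chemicals meet CYP2D6 plus proluciferin substrate (10 min, RT); NADPH regenerating solution then drives turnover for 1 h. Detection reagent halts the reaction; luminescence measured after 20 min.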
# [4] = molecular target: Cytochrome P450 2C19 (Homo sapiens) (UniProt P33261); assay: Cytochrome P450 Family 2 Subfamily C Member 19 (CYP2C19) small molecule antagonists: luciferase reporter qHTS assay (AID 1671197); further: nearly all actives have a fitted effect of over 65% in size; further: potency means the concentration at half of the fitted maximal effect
# Cytochrome P450 2C19 (Homo sapiens), sequence (P33261 whole entry, looked up): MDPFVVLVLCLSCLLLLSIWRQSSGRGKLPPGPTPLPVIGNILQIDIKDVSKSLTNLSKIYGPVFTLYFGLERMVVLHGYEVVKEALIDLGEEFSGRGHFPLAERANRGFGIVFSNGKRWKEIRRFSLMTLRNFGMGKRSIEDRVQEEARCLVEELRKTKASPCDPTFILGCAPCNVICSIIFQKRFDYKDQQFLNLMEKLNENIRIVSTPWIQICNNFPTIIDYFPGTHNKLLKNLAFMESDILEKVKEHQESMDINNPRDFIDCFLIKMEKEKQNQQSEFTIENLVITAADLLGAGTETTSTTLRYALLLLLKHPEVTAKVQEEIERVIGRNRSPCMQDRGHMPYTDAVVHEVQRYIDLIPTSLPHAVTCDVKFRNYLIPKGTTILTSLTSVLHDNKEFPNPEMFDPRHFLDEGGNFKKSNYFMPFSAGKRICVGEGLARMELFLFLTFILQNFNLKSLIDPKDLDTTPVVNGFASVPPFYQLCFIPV
# How it was run: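 Compounds were tested on CYP2C19 activity via proluciferin conversion to luciferin. The 37C, 1 h reaction followed NADPH addition; detection reagent stopped it.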
# [5] = molecular target: Cytochrome P450 2C9 (Homo sapiens) (UniProt P11712); assay: Cytochrome P450 Family 2 Subfamily C Member 9 (CYP2C9) small molecule antagonists: luciferase reporter qHTS assay (AID 1671198); further: nearly all actives have a fitted effect of over 50% in size; further: potency means the concentration at half of the fitted maximal effect
# Cytochrome P450 2C9 (Homo sapiens), sequence (P11712 whole entry, looked up): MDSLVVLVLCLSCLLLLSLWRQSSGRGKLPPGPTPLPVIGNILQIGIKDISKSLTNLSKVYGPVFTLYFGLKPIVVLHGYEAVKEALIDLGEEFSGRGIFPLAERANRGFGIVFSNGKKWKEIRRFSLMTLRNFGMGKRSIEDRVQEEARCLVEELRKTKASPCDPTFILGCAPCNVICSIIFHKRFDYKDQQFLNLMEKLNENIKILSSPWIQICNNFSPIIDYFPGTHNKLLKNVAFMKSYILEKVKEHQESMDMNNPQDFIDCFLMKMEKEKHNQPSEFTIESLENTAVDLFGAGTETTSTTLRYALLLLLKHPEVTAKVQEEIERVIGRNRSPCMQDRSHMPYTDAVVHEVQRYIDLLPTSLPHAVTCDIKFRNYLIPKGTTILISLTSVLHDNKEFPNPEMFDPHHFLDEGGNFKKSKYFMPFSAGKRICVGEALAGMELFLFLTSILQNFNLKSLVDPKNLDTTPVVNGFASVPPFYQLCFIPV
# How it was run: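 P450-Glo proluciferin substrate with CYP2C9 enzyme; 10 min RT preincubation, then NADPH regeneration 1 h at 37C; luciferin detection reagent 20 min RT, luminescence in relative luminescence units.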
# [6] = molecular target: Cytochrome P450 1A2 (Homo sapiens) (UniProt P05177); assay: Cytochrome P450 Family 1 Subfamily A Member 2 (CYP1A2) small molecule antagonists: luciferase reporter qHTS assay (AID 1671199); further: nearly all actives have a fitted effect of over 50% in size; further: potency means the concentration at half of the fitted maximal effect
# Cytochrome P450 1A2 (Homo sapiens), sequence (P05177 whole entry, looked up): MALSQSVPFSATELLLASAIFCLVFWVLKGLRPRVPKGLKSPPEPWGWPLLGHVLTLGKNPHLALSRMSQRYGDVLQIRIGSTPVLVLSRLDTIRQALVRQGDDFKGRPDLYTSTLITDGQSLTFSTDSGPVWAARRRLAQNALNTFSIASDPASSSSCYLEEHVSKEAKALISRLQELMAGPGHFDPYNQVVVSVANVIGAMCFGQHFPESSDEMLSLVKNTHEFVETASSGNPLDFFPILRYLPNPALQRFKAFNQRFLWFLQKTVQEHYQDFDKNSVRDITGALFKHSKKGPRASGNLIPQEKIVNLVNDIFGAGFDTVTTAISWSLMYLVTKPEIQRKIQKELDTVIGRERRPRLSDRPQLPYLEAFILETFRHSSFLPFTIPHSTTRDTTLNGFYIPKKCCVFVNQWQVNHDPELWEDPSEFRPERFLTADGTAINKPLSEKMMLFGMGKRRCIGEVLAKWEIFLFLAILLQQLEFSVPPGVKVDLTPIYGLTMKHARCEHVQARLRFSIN
# How it was run: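 Steps: enzyme-substrate mix dispensed; test compounds and furafylline control pinned in; 10 min room temperature; NADPH regeneration solution added, 1 h; reaction stopped with luciferin detection reagent; luminescence read after 20 min.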
# [7] = molecular target: Voltage-gated inwardly rectifying potassium channel KCNH2 (Homo sapiens) (UniProt Q12809); assay: Human Ether-a-go-go-Related Gene (hERG) channel small molecule antagonists: fluorescence cell-based qHTS assay (AID 1671200); further: nearly all actives have a fitted effect of over 50% in size; further: potency means the concentration at half of the fitted maximal effect
# Voltage-gated inwardly rectifying potassium channel KCNH2 (Homo sapiens), sequence (Q12809 whole entry, looked up): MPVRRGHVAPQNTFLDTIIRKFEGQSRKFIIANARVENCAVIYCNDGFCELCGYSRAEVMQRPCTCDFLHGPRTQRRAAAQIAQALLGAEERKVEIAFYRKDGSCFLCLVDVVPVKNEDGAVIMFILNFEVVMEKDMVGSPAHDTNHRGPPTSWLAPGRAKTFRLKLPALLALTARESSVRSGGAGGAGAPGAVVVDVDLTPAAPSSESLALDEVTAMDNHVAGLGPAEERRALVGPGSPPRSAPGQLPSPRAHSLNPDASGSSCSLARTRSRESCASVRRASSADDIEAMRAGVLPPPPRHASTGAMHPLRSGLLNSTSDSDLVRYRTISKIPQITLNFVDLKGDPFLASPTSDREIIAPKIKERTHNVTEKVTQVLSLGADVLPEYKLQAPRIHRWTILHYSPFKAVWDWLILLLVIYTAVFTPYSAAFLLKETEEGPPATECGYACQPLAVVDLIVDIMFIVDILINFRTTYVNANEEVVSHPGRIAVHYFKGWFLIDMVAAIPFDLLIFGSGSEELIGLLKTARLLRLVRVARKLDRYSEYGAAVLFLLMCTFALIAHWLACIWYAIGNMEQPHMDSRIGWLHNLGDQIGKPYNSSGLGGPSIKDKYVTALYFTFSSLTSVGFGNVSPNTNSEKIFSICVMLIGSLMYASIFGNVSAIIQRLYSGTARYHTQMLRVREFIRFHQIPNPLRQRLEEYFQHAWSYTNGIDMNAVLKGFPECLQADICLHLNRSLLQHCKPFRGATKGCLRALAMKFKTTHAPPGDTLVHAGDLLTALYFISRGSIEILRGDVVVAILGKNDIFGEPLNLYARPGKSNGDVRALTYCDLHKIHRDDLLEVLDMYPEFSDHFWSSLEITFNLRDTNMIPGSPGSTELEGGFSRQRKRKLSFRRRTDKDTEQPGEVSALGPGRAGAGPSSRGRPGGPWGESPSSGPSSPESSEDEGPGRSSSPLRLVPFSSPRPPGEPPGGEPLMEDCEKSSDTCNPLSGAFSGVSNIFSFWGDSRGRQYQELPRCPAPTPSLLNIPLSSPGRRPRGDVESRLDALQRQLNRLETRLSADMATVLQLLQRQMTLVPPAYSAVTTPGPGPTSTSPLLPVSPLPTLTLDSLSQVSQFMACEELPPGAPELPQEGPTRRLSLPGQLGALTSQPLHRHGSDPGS
# How it was run: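 In this thallium-flux screen, overnight-cultured U2OS cells bearing the channel are dye-loaded in darkness for an hour, rested 10 min at room temperature, and then monitored kinetically at 480/540 nm for two minutes post-stimulus.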
# [8] = molecular target: Cytochrome P450 3A4 (Homo sapiens) (UniProt P08684); assay: Cytochrome P450 Family 3 Subfamily A Member 4 (CYP3A4) small molecule antagonists: luciferase reporter qHTS assay (AID 1671201); further: nearly all actives have a fitted effect of over 50% in size; further: potency means the concentration at half of the fitted maximal effect
# Cytochrome P450 3A4 (Homo sapiens), sequence (P08684 whole entry, looked up): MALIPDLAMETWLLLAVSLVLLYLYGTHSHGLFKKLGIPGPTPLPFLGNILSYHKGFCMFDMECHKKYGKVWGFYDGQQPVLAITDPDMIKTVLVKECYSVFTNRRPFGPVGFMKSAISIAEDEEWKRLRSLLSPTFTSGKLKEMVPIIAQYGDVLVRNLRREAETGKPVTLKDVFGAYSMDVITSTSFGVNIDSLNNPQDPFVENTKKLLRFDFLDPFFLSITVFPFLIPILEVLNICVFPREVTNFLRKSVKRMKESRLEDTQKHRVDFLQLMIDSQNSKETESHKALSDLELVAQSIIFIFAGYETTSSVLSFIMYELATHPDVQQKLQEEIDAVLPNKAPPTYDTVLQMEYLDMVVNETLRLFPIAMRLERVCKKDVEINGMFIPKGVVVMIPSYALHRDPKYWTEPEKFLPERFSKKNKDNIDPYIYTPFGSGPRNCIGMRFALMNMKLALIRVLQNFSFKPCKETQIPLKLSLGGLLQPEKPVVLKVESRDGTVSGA
# How it was run: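 CYP3A4 activity was followed with a P450-Glo proluciferin substrate. Test compounds in DMSO were preincubated 10 min; NADPH regeneration then ran 1 h, and light output was read 20 min after detection reagent.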
Structure (SMILES),Potency [1],Potency [2],Potency [3],Potency [4],Potency [5],Potency [6],Potency [7],Potency [8]
Nc1ccc(-c2ccc(N)c(Cl)c2)cc1Cl,inactive,inactive,inactive,4.01 µM (active) and 3.73 µM (active) and 5.64 µM (active),10.1 µM (active) and 11.8 µM (active) and 12.6 µM (active),1.79 µM (active) and 1.48 µM (active) and 1.42 µM (active),inactive,5.05 µM (active) and 6.63 µM (active) and 7.96 µM (active)
C[N+](C)(C)Cc1ccccc1,inactive,inactive,7.93 µM (active) and inactive and 20 µM (active),31.6 µM (active) and inactive,79.6 µM (active) and inactive,inactive,inactive,inactive
CCC(=O)C(CC(C)N(C)C)(c1ccccc1)c1ccccc1 (stereo not given),inactive,inactive,2.01 µM (active) and 996 nM (active) and 1.53 µM (active),inactive,inactive,inactive,43.8 µM (active),–
Cc1cc(-c2ccc(N)c(C)c2)ccc1N,inactive,inactive,3.21 µM (active) [middle of 4 runs],6.4 µM (active) [middle of 4 runs],15.9 µM (active) [middle of 4 runs],509 nM (active) [middle of 4 runs],inactive,–
CC(=O)[O][Hg][c]1ccccc1,inactive,62.7 µM (active) and 56.4 µM (active),353 nM (active) and 564 nM (active) and 1.74 µM (active),8.86 µM (active) and 8.94 µM (active) and 17.4 µM (active),3.96 µM (active) and 2.52 µM (active) and 4.36 µM (active),17.7 µM (active) and 22.4 µM (active) and 27.5 µM (active),13.7 µM (active) and 13.8 µM (active),4.98 µM (active) and 7.96 µM (active) and 12.3 µM (active)
CCC[N+]1(C)CCCCC1,inactive,inactive,inactive,inactive,inactive,inactive,inactive,inactive
O=[N+]([O-])c1ccccc1O,inactive,inactive,31.6 µM (active) and inactive,inactive,inactive,–,inactive,inactive
CCn1cc[n+](C)c1C,inactive,inactive,inactive,inactive,inactive,inactive,inactive,inactive
CC[N+]1(C)CCCC1,inactive,inactive,6.3 nM (active) and inactive,inactive and 31.8 µM (active),inactive,inactive,inactive and 21.9 µM (active),inactive
CNC,inactive,inactive,inactive,inactive,inactive,inactive,inactive,inactive
Oc1ccccc1-c1ccccc1,inactive,inactive,39.9 µM (active),39.9 µM (active) and 31.7 µM (active) and 23 µM (active),71 µM (active) and 35.6 µM (active) and 25.8 µM (active),23 µM (active) [middle of 4 runs],inactive,inactive
CCCCCCCCCCCC(=O)O,inactive,inactive,inactive,79.9 µM (active) and inactive,102 µM (active),inactive,inactive,inactive
CCCn1cc[n+](C)c1,inactive,inactive,80.4 µM (active) and inactive,inactive,inactive,inactive,inactive,inactive
OCCOc1ccccc1,inactive,inactive,inactive,inactive,inactive,inactive,inactive,inactive
CC(Cl)(Cl)C(=O)O,inactive,inactive,inactive,inactive,inactive and 63.3 µM (active),inactive,inactive,inactive
Nc1ccc(Cl)cc1,inactive,inactive,20 µM (active) and 31.7 µM (active) and 60.8 µM (active),39.9 µM (active) and 20.4 µM (active),39.9 µM (active) and 32.3 µM (active),63.3 µM (active) and 39.9 µM (active) and 57.4 µM (active),inactive,inactive

# — PubChem BioAssay (Tox21)
